# The supplement of paper PMC6555819
# Test system: LXRb:RXRa (NR concentration 270 nM, RXRa partner concentration 90 nM)
# Experiment: PBM binding z-score (relative to random genomic background probes); higher = stronger binding; sequences stand for … in GC…GCGATTGACAGCGTAGAATGAAGG
# Summary of the method: (§1)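 Binding buffer was PBS pH 7.4 with 2% milk, 0.02% Triton X-100, 1 mM DTT, 0.2 mg/mL BSA and 0.4 mg/ml salmon testes DNA. In it, ligand-free nuclear receptor dimers were incubated 1 h on custom Agilent 4×180K protein-binding microarrays carrying double-stranded probes. Antibodies against each partner (one per run) detected binding, and z-scores were calculated against random background probes after regression normalization of scanned fluorescence.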
row,Sequence,PBM binding z-score
1,ATCTCTAGGTGAAGTTCAGTGAAAGATCGATAGA,0.0201
2,CCGACTGGGGCAGAAAGTTTACCATACCATCCGG,-0.494
3,ACAGACAGGTGATGAAGGTAACTAAGGCTATCAT,0.0824
4,GCATGTAGATCAAGGTTAAGAAAGACTAAGCTAA,0.504
5,TCTTGTAGATCAACAGGAGGTCAAGAAAGATCGA,3.32
6,CTTGCTAGGTCAATGGTCAGCTAAAGCAGCTCGC,1.33
7,TCGAGTAGGTTCGTCGGGGCATTCAGCCAACATA,0.726
8,ATCTCTGGGTAACAAGTTCAGTGAAAGAGAGGAC,0.819
9,TAGCCCAGGTCAGATCGGGCCAGTATACGCTATA,0.735
10,TGTCAAAGTTCAATGGTAACGTAAGTATCCACAC,3.03
11,CGAACGAGGGCATGAGTTGATAGCAAATGCCGAT,0.279
12,CGTCCAAGGTCATAGGAGGTCAGGGAAGACAGAT,6.25
13,GCTGCTTGGTCAACTGATGGTCAGCTAAAGCTCG,-0.752
14,ATCTCTAGGAAACCAAGTTCAGTGAATGCCGAAC,0.317
15,CCTGCTAGGTCATGGTCATCTAATCTACAGTATG,1.89
16,TAGCCTATGTCATTGGGCCAGTATAGTACGCATC,-0.0433
17,CGAACTAGGTCAGAACAGGACACTGAAGGATGAT,0.71
18,GCTCGGAGGACAAGGTCAGATCTTTGTCCGTAGA,1.87
19,AGAATGAGGTTATTACGATCAGGGAATTGCGGTC,1.49
20,TCATATACGTAAAAGGTGAAAGTCGGTGTGGTAA,1.7

row,Sequence,PBM binding z-score
1,CCTAGTGGGCCACGAAAGGTCATTGATTCAGTGA,4.3
2,TCTTGTAGTTCAATAGAGGTTAAGAAAGTGCGCT,3.06
3,ACAGACAGGTGATAAAGGTAACTCAGGCTATCAT,0.128
4,CCTACTGGGTCATCAGGTCATTGATATCAACGTT,3.19
5,TCATCTAGGTAAAAGGTGAAAGTCGGTGTGGTAA,1.97
6,CAGCCTAGGTCAGGCCCAGTATAGGAGGAACGTT,0.0997
7,AATACAGGGTCATCGTAAGCCAGAGTACGCACAG,4.69
8,CCTACTGGGCCACGAACGGTCATTGATTCAGTGA,-0.0702
9,GCGACTTGGGCAAAGCAGGTTACCATAAGGTTGG,-0.537
10,TCTAGTAGGTTAGTCGGGGCATTCAGCCAACATA,1.54
11,AGAACGAGGGCACGCTCAGTTGATAGCAGAGTAG,0.0167
12,CGTACTAGGTCATTGACAGGACAGTGAATAGTAA,2.29
13,ATCGAAAGGTCGAGGTGAGCATAGAGAAAGGGAA,2.7
14,TCATATAGGTAAAGGTGCAAGTCGAACGATATGA,0.57
15,TCTAGTTGGTCACGGAGGTCACTCACGACGGGTA,2.84
16,GCGACTGGGGCATAAGCAGGTTACCATAACTTAA,0.583
17,AATACAGGCTCATCGTAGGCCAGAGTACGCACAG,-0.712
18,CGTACAAGGTCAGCAGGTCAGTGAAAGCGACGTG,3.29
19,ACAGACAGGTGAGTGAAGGGAACTCAGCTGGACG,-0.538
20,CCTACTGGGCCAAAAAGGTCCTTGATGCCGATAA,-0.39

# Test system: LXRb homodimer (NR concentration 270 nM)
# Experiment: as above
# Summary of the method: as §1
row,Sequence,PBM binding z-score
1,ATCTCTAGGTGAAGTTCAGTGAAAGATCGATAGA,0.118
2,CCGACTGGGGCAGAAAGTTTACCATACCATCCGG,-0.896
3,ACAGACAGGTGATGAAGGTAACTAAGGCTATCAT,-0.634
4,GCATGTAGATCAAGGTTAAGAAAGACTAAGCTAA,-0.805
5,TCTTGTAGATCAACAGGAGGTCAAGAAAGATCGA,0.366
6,CTTGCTAGGTCAATGGTCAGCTAAAGCAGCTCGC,-0.0348
7,TCGAGTAGGTTCGTCGGGGCATTCAGCCAACATA,-0.765
8,ATCTCTGGGTAACAAGTTCAGTGAAAGAGAGGAC,0.98
9,TAGCCCAGGTCAGATCGGGCCAGTATACGCTATA,-0.412
10,TGTCAAAGTTCAATGGTAACGTAAGTATCCACAC,0.934
11,CGAACGAGGGCATGAGTTGATAGCAAATGCCGAT,-0.902
12,CGTCCAAGGTCATAGGAGGTCAGGGAAGACAGAT,0.687
13,GCTGCTTGGTCAACTGATGGTCAGCTAAAGCTCG,-0.593
14,ATCTCTAGGAAACCAAGTTCAGTGAATGCCGAAC,0.4
15,CCTGCTAGGTCATGGTCATCTAATCTACAGTATG,-0.408
16,TAGCCTATGTCATTGGGCCAGTATAGTACGCATC,-0.648
17,CGAACTAGGTCAGAACAGGACACTGAAGGATGAT,-0.177
18,GCTCGGAGGACAAGGTCAGATCTTTGTCCGTAGA,-0.0535
19,AGAATGAGGTTATTACGATCAGGGAATTGCGGTC,0.0914
20,TCATATACGTAAAAGGTGAAAGTCGGTGTGGTAA,0.467

row,Sequence,PBM binding z-score
1,CCTAGTGGGCCACGAAAGGTCATTGATTCAGTGA,0.26
2,TCTTGTAGTTCAATAGAGGTTAAGAAAGTGCGCT,0.28
3,ACAGACAGGTGATAAAGGTAACTCAGGCTATCAT,-0.23
4,CCTACTGGGTCATCAGGTCATTGATATCAACGTT,-0.201
5,TCATCTAGGTAAAAGGTGAAAGTCGGTGTGGTAA,0.11
6,CAGCCTAGGTCAGGCCCAGTATAGGAGGAACGTT,-0.815
7,AATACAGGGTCATCGTAAGCCAGAGTACGCACAG,1.14
8,CCTACTGGGCCACGAACGGTCATTGATTCAGTGA,-0.838
9,GCGACTTGGGCAAAGCAGGTTACCATAAGGTTGG,-1.29
10,TCTAGTAGGTTAGTCGGGGCATTCAGCCAACATA,0.412
11,AGAACGAGGGCACGCTCAGTTGATAGCAGAGTAG,-0.804
12,CGTACTAGGTCATTGACAGGACAGTGAATAGTAA,0.27
13,ATCGAAAGGTCGAGGTGAGCATAGAGAAAGGGAA,0.363
14,TCATATAGGTAAAGGTGCAAGTCGAACGATATGA,-0.374
15,TCTAGTTGGTCACGGAGGTCACTCACGACGGGTA,0.542
16,GCGACTGGGGCATAAGCAGGTTACCATAACTTAA,-0.304
17,AATACAGGCTCATCGTAGGCCAGAGTACGCACAG,-0.726
18,CGTACAAGGTCAGCAGGTCAGTGAAAGCGACGTG,-0.00943
19,ACAGACAGGTGAGTGAAGGGAACTCAGCTGGACG,-0.387
20,CCTACTGGGCCAAAAAGGTCCTTGATGCCGATAA,-0.811
